Screening results deposited in PubChem BioAssay by National Center for Advancing Translational Sciences (NCATS).
Sampled rows, rich in hits. Any-hit rate of the full collection: about 19%.
TDP1 inh – TDP1 (human) enzyme inhibition; Q9NUW8; Potency, µM (titrated, usually from 130 µM), without a hit: top-dose activity change, negative = inhibition, actives largely listed as inhibitors; recombinant TDP1, AlphaScreen DNA substrate cleavage; hit rate 0.28% among 350,000; note: nearly all actives have a fitted effect of over 40% in size
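Tdp1 1 nM final; 15 min RT w/ cpd; substrate 15 nM, 5 min; beads 10 ug/ml, 10 min; AlphaScreen read. Neg ctrl: no enzyme.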
RORgamma inh – blocks mouse ROR gamma transcriptional activity; P51450; Drosophila S2 Gal4-RORgamma UAS-luciferase reporter, 20 h; Potency, µM (highest dose often 53.6 µM), for the others: at the highest dose activity change, negative = inhibition, hits mostly inhibitors; hit rate 5.4% among 310,000; note: nearly all actives have a fitted effect of over 60% in size
Target sequence (P51450 whole entry, looked up, the tested form may be a part): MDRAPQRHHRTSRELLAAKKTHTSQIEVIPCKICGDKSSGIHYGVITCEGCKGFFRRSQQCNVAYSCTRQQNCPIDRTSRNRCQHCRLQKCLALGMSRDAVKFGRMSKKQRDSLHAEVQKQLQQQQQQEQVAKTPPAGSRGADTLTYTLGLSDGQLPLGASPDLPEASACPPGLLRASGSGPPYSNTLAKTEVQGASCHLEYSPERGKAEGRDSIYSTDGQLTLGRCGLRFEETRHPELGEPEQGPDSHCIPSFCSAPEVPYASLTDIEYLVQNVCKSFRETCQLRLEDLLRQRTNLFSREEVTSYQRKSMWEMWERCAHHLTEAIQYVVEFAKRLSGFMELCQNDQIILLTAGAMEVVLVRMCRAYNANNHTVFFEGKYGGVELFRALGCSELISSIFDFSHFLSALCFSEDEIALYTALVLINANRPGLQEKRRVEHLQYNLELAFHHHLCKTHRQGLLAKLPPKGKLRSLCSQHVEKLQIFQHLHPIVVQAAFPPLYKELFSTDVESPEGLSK
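Drosophila S2 cells stably expressing Gal4-DBD/mouse RORγ fusion under metallothionein promoter plus UAS-luciferase; compound 1 h, then 700 uM CuSO4 induction for 20 h at ambient temperature; inhibition read as reduced luminescence.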
TDP1 cell noCPT – qHTS for Inhibitors of human tyrosyl-DNA phosphodiesterase 1 (TDP1): qHTS in cells in absence of CPT; DT40 Tdp1-/- hTDP1 cells, no CPT, ATP luminescence, 48 h; Potency, µM (series often up to 46.2 µM), inactives show top-dose activity change, negative = growth inhibition, most hits filed as inhibitors; hit rate 15% among 420,000; note: nearly all actives have a fitted effect of over 55% in size
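Growth of hTDP1-complemented DT40 Tdp1-knockout cells is measured by ATP luminescence after at least 48 hr compound exposure at 37 °C, with DMSO substituting for the 20 nM CPT used in the parallel screen.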
TDP1 cell CPT – growth inhibition of DT40 Tdp1-/-;hTDP1 cells with camptothecin (screen for TDP1 inhibitors). chicken DT40 Tdp1-/-;hTDP1 cells + 20 nM CPT, ATP luminescence, 48 h. AID 686979. Potency, µM (doses to about 46.2 µM), inactives show at the highest dose activity change, negative = growth inhibition, actives largely listed as inhibitors. hit rate 12% among 420,000; note: nearly all actives have a fitted effect of over 55% in size
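Cell growth measured by CellTiter-Glo luminescence after a minimum 48 h, 37 C compound exposure with 20 nM CPT in Tdp1-knockout DT40 cells stably expressing hTDP1, seeded 400/well; qHTS titration format.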
VP16 counter – counter-screen for ROR gamma inhibitors: Gal4-VP16 reporter; hit rate 3.5% among 310,000; Drosophila S2 Gal4-VP16 UAS-luciferase, luminescence, 20 h; Potency, µM (highest dose often 53.6 µM), inactives show top-dose activity, negative = inhibition, hits mostly inhibitors;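 note: Gal4-VP16 expression switched on by copper sulfate through the metallothionein promoter; nearly all actives have a fitted effect of over 50% in size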
Active calls of the source: *; u = inconclusive; x = not tested or not shown; [ ] = dose if it differs, or a comment. Calls come from the whole dose curve; as a rule, active = well fitted curve in the direction sought with a large enough effect; inconclusive = small, poorly fitted or top-dose-only effect, or another doubt; inactive = no such curve, though single readings can be large; an effect the other way counts as inactive or inconclusive. % is set by controls: 0 for no effect and ±100 for the full control effect; potency is the fitted concentration of half-maximal effect.

SMILES	TDP1 inh	RORgamma inh	TDP1 cell noCPT	TDP1 cell CPT	VP16 counter
CN(C)C(=O)CC12CC3CC(C1)CC(CC(=O)N(C)C)(C3)C2	-1.2%	7.5%	-0.6%	0.5%	13.0%
Cc1nc(SCc2ccc(O)c([N+](=O)[O-])c2)n[nH]1	-2.3%	2.1%	-17.0%	u	-8.9%
CC(C)NC(=O)C1(C)CCN1Cc1ccc(-c2ccccc2)cc1 (stereo unspecified)	x	x	8.2µM*	11.6µM*	x
COc1cc(C)ccc1S(=O)(=O)NC1CC(C)(C)NC(C)(C)C1	x	-17.9%	-7.4%	-10.9%	-11.4%
Cc1cccc(C)c1NC(=O)Cn1nnnc1N	-2.6%	-30.9%	-2.5%	-6.9%	-8.6%
CCS(=O)(=O)C1=NN2C(=N)/C(=C\c3ccc(OCCOc4cccc(OC)c4)c(OC)c3)C(=O)N=C2S1	x	11.4%	14.9%	-17.5%	-24.2%
N#Cc1ccc(/C=C/C(=O)c2cccnc2)cc1	8.0%	7.94µM*	14.6µM*	10.3µM*	u
Cc1ccc(C(=O)c2sc(Nc3ccc(F)cc3)nc2N)c(C)c1	7.9%	x	14.6µM*	13µM*	x
O=C(Nc1nc2n(n1)C(c1ccc(Cl)cc1)C=C(c1ccccc1)N2)c1ccco1 (stereo unspecified)	2.9%	x	20.6µM*	20.6µM*	x
Cc1ccc(CCNC(=O)c2c[nH]c3ccc(S(=O)(=O)Nc4cccc(C(F)(F)F)c4)cc3c2=O)cc1	-9.3%	x	u	20.6µM*	x
CCCOc1ccc(S(=O)(=O)NCCCN2CCOCC2)c2ccccc12	8.7%	10µM*	u	u	-26.6%
Cc1cc(C(=O)COC(=O)[C@H](C)NC(=O)c2ccco2)c(C)n1Cc1ccco1	5.9%	24.1%	-19.4%	3.5%	17.4%
CC1CC(C)CN(C(=O)CCNC(=O)c2ccccc2Cl)C1 (stereo unspecified)	-5.1%	15.8µM*	5.0%	4.9%	u
C/C(=N\NC(=O)CSCc1ccc(Cl)cc1)c1ccc(NC(=O)c2ccccc2)cc1	-3.4%	25.7%	-15.3%	-23.2%	18.3%
O=C(/C=C/c1ccccc1Cl)NNC(=O)c1ccncc1	1.3%	x	-1.4%	7.3%	x
CCc1nc(SCC(N)=O)c2c(=O)n(C)c(=O)n(C)c2n1	3.1%	-13.8%	-4.1%	1.2%	3.7%
C=CCNC(=S)NNc1nc2c(c(=O)[nH]1)C1(CCCC1)Cc1ccccc1-2	7.9%	2.82µM*	-4.5%	u	3.16µM*
CCOc1ccc(-c2c(C)nn3c(C)c(C(=O)NCc4ccc(C)o4)cnc23)cc1OCC	5.8%	x	u	u	x
Cc1ccc(S(=O)(=O)Oc2ccc(/C=C(/NC(=O)c3ccccc3)C(=O)Nc3ccccc3)cc2)cc1	-3.8%	11.7%	-13.1%	-2.1%	-1.5%
COc1ccc(S(=O)(=O)N2CCOC23CCN(S(=O)(=O)c2ccc(F)cc2C)CC3)cc1	-0.7%	x	23.1µM*	u	x
Cc1ccc(C(=O)/C=C/C(=O)O)cc1	2.8%	11.2µM*	25.9µM*	u	7.94µM*
Cc1cccc(N2CCN(C(=O)C3CCC(=O)N(C4CC4)C3)CC2)c1C (stereo unspecified)	0.9%	3.4%	u	16.4µM*	-1.5%
O=C(NCCN1C(=O)S/C(=C\c2ccc(Cl)c(Cl)c2)C1=O)c1cnccn1	2.7%	14.0%	u	u	5.0%
COc1ccc(C)cc1NC(=O)CN1CCN(S(=O)(=O)c2ccc(F)cc2)CC1	2.0%	-19.9%	u	u	0.1%
COc1cc2ccccc2cc1C(=O)NCC(c1cccs1)N(C)C (stereo unspecified)	5.4%	-3.6%	16.4µM*	u	-22.8%
SMILES	TDP1 inh	RORgamma inh	TDP1 cell noCPT	TDP1 cell CPT	VP16 counter
COc1cccc(C=Cc2nccc3ccccc23)c1OC	x	x	16.4µM*	u	x
O=[N+]([O-])c1ccc(N=Nc2c(Cl)cc(O)cc2Cl)cc1	10.5%	u	4.61µM*	4.11µM*	5.01µM*
Cn1c(NCc2ccccc2)nc2c1c(=O)n(Cc1ccccc1)c(=O)n2C	5.7%	-25.5%	u	-16.9%	-8.6%
CC1(Oc2cccc(F)c2)CCN(Cc2ccc(-c3ccccc3)o2)C1 (stereo unspecified)	x	x	u	23.1µM*	x
CC(Oc1ccccc1)C(=O)Nc1c2c(nn1-c1ccccc1)CS(=O)(=O)C2 (stereo unspecified)	2.3%	8.2%	-4.3%	-15.5%	-5.7%
Nc1nonc1-n1nnc(C(=O)N/N=C/c2cccnc2)c1CSC1=NCCS1	7.5%	29.2%	u	-4.4%	-4.4%
CCOC(=O)c1cccc(NC(=O)CSc2nc(N)cc(N)n2)c1	-3.0%	16.6%	-14.5%	0.1%	4.8%
CCCc1cc(=O)oc2cc(C)cc(OC(C)C(=O)NCc3cccnc3)c12 (stereo unspecified)	4.0%	-9.6%	24.9%	-5.4%	4.1%
CC1CCN(C(=O)Cn2cc(SCC(=O)Nc3ccccc3C(F)(F)F)c3ccccc32)CC1	0.0%	x	20.6µM*	u	x
CCc1ccccc1NC(=O)CSc1nc2ccccc2nc1Cc1cccc(OC)c1	0.0%	x	u	u	x
O=C(CCn1c(=O)c2ccccc2n(Cc2cccc(Cl)c2)c1=O)NCCc1ccccc1	5.0%	x	u	u	x
Cc1ccc(CN2C(=O)CCC2C(=O)NCCN2CCN(c3cccc(Cl)c3)CC2)cc1 (stereo unspecified)	5.1%	1.4%	14.6µM*	u	16.5%
Cn1c(=O)oc2cc(S(=O)(=O)N3CCC(C(=O)N4CCN(c5ccccc5F)CC4)CC3)ccc21	6.4%	x	18.4µM*	u	x
COc1ccccc1NC(=O)c1oc2ccccc2c1NC(=O)c1ccc(S(=O)(=O)N(C)C)cc1	-1.3%	x	u	u	x
O=C(Nc1cccc(-c2cccc(Cl)c2)c1)C1CCN(Cc2ccc(CO)o2)CC1	6.0%[56.1 µM]	-25.1%	u	u	-14.0%
Cc1ccccc1NC(=O)c1cc(S(=O)(=O)c2ccccc2)ccc1Cl	5.7%	10.6%	u	u	0.8%
CCOC(=O)NC(NC(=S)Nc1ccccc1OC)C(Cl)(Cl)Cl (stereo unspecified)	-2.3%	17.7%[10 µM]	-23.4%	-10.2%	-6.7%
Cc1csc(N=Nc2ccc(N(C)C)cc2)[n+]1[O-]	x	x	9.2µM*	10.3µM*	x
O=C(NNC(=O)c1cc2ccccc2o1)c1ccncc1	0.8%	x	8.6%	-6.1%	x
